# Test system: Vero E6 infected with SARS-CoV-2
# Assay: morphology score (similarity to uninfected cells); higher = more like uninfected cells
# Conditions: 24 h
row,Structure (SMILES),morphology score
1,S=C(NC1CCCCC1)N1CCC(c2cnc[nH]2)CC1 [thioperamide] (10 µM),0.083
2,Nc1nc(=O)c2sc(=O)n([C@@H]3O[C@H](CO)[C@@H](O)[C@H]3O)c2[nH]1 (10 µM),0.013
3,CCCCCn1cc(C(=O)NC23CC4CC(CC(C4)C2)C3)c(=O)c2cc(-c3ccccc3)ccc21 (10 µM),0.119
4,CCOP(=S)(OCC)Oc1ccc2c(C)c(Cl)c(=O)oc2c1 [coumophos] (10 µM),-0.0715
5,O=C(NCCS(=O)(=O)c1ccc(C(F)(F)F)cn1)c1ccc(Cl)cc1 (10 µM),0.178
6,CCCNC(=O)Nc1ccc(Oc2ncnc3cc(OC)c(OC)cc23)cc1Cl (10 µM),-0.0266
7,COc1cccc(OC)c1OCCNC[C@H]1COc2ccccc2O1 (10 µM),0.138
8,Cc1cc(C)c(S(=O)(=O)Nc2cccc(C(F)(F)F)c2)c(C)c1 (10 µM),0.152
9,CN(C)CCOC(C)(c1ccccc1)c1ccccn1 (stereo not drawn) [doxylamine] (10 µM),0.112
10,CCc1ccc(C(=O)C(C)CN2CCCCC2)cc1 (stereo not drawn) [eperisone] (10 µM),0.374
11,C[C@@]1(O)[C@H](O)[C@@H](CO)O[C@H]1n1ccc(N)nc1=O (10 µM),0.0553
12,O=C(C[S+]([O-])Cc1ccco1)NC/C=C\COc1cc(CN2CCCCC2)ccn1 (stereo not drawn) [lafutidine] (10 µM),0.0534
13,Cc1oc(-c2ccccc2)nc1CCC(=O)c1ccc(CC2SC(=O)NC2=O)cc1 (stereo not drawn) [darglitazone] (10 µM),0.276
14,C[C@](N)(Cc1ccc(O)cc1)C(=O)O [metirosine] (10 µM),-0.111
15,C[C@H](c1ccc2ccc(OC3CCC(C(F)(F)F)CC3)c(C(F)(F)F)c2c1)N1C2CCC1CC(C(=O)O)C2 (stereo partly drawn) [autotaxin-modulator-1] (10 µM),0.317
16,CCOC(=O)Nc1ccc(NCc2c(C)cc(C)cc2C)cc1N (10 µM),-0.0161
17,COc1cc2c(N3CCN(C(=O)Nc4ccc(OC(C)C)cc4)CC3)ncnc2cc1OCCCN1CCCCC1 [tandutinib] (10 µM),-0.0843

row,Structure (SMILES),morphology score
1,CCn1nc(C)c2c1C(c1ccccc1)=NCC(=O)N2 [ripazepam] (10 µM),0.0297
2,CCOC(=O)c1c(C)n(C)c2ccc(O)cc12 [mecarbinate] (10 µM),0.132
3,Cc1cc(Nc2ncnc3ccc(NC4=NC(C)(C)CO4)cc23)ccc1Oc1ccn2ncnc2c1 [tucatinib] (0.833333 µM),-0.0894
4,OC[C@@H](O)[C@H]1O[C@@H]2O[C@H](C(Cl)(Cl)Cl)O[C@@H]2[C@H]1O [chloralose] (10 µM),0.162
5,O=c1cc(N2CCOCC2)oc2c(-c3ccccc3)cccc12 (0.833333 µM),0.266
6,Nc1nc(=O)c2nc(CNc3ccc(C(=O)N[C@@H](CCC(=O)O)C(=O)O)cc3)cnc2[nH]1 [folic-acid] (10 µM),0.207
7,CC(=O)O[C@]1(C(C)=O)CC[C@H]2[C@@H]3C=C(Cl)C4=CC(=O)CC[C@]4(C)[C@H]3CC[C@@]21C [chlormadinone-acetate] (10 µM),0.106
8,COc1cc(/C=C/C(=O)N2CCN(CC(=O)N3CCCC3)CC2)cc(OC)c1OC [cinepazide] (10 µM),-0.015
9,CC(C)C[C@H](NC(=O)CNC(=O)c1cc(Cl)ccc1Cl)B(O)O [ixazomib] (0.833333 µM),-0.0337
10,CC1CCN(CCCC(=O)c2ccc(F)cc2)CC1 [melperone] (10 µM),0.389
11,CC[C@]1(O)C[C@@H]2CN(CCc3c([nH]c4ccccc34)[C@@](C(=O)OC)(c3cc4c(cc3OC)N(C)[C@H]3[C@@](O)(C(N)=O)[C@H](O)[C@]5(CC)C=CCN6CC[C@]43[C@@H]65)C2)C1 [vindesine] (10 µM),-0.107
12,C[C@H](Nc1cc2c(-c3ccc4c(c3)OCO4)noc2cn1)c1ccccc1 (10 µM),0.191
13,CCC[C@@H]1C[C@@H](C(=O)N[C@@H]([C@H]2O[C@H](SC)[C@H](OP(=O)(O)O)[C@@H](O)[C@H]2O)[C@H](C)Cl)N(C)C1 [Clindamycin phosphate] (10 µM),-0.0234
14,CN(Cc1cc(Br)cc(Br)c1N)C1CCCCC1 [bromhexine] (10 µM),-0.0228
15,c1ccc(-c2n[nH]c3c2oc2ccccc23)cc1 (10 µM),0.0627
16,C[C@]12CC[C@H]3[C@@H](CC[C@@]45O[C@@H]4C(O)=C(C#N)C[C@]35C)[C@@H]1CC[C@@H]2O [trilostane] (10 µM),-0.0579

# Source: the supplement of paper PMC13380429
